Inconclusive results are not listed. The source made the active and inactive calls. Unless noted, the call rests on the fitted dose curve; in most records, active means well fitted curve in either direction with a large enough effect (not every such curve was filed as active); inconclusive means small, poorly fitted or top-dose-only effect, or another doubt; inactive means flat fitted curve, though single readings scatter.
Columns and labels:
[1] = target: Lysosomal acid glucosylceramidase (Homo sapiens) (UniProt P04062); experiment: Glucocerebrosidase-p2 (AID 348; in the data active means potency below about 10 µM; further: potency means the concentration at half of the fitted maximal effect); conditions: purified GBA, blue fluorogenic substrate, 40 min
In short: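 Normal human glucocerebrosidase (0.2 nM) with blue fluorogenic substrate (80 uM final) in citrate/phosphate pH 5.9 with 10mM sodium taurocholate, 0.01% tween-20; 40 min RT, NaOH/glycine stop; fluorescence Ex 365/Em 440; AC50 from a titration from 0.6 nM upwards.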

[2] = AP1 Signaling Pathway (AID 357); conditions: ME-180 AP-1-bla reporter, EGF-induced, beta-lactamase ratio, 5 h; at 7.69 µM (top of the series) unless noted;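 further: ME-180 reporter cells stimulated with EGF at its EC50 level; on the % scale 0 is the no-effect control and ±100 the full control effect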
In short: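 Titration-series screen for positive or negative modulators of EC50 EGF-induced signaling in ME-180 cells carrying an AP-1-driven beta-lactamase reporter. After 5 hours at 37 degrees Celsius, CCF4 460nm/530nm emission ratio gave %Activity; AC50 values derived.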

[3] = target: Cytochrome P450 1A2 (Homo sapiens) (UniProt P05177); experiment: p450-cyp1a2 (AID 410; calls by dose curve; further: potency means the concentration at half of the fitted maximal effect;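 on activity change, negative = inhibition: -100% = full effect of reference inhibitor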); conditions: recombinant CYP1A2, luciferin-ME demethylation, luminescence; series mostly up to 57 µM
In short: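 O-Demethylation of luciferin 6' methyl ether by human CYP1A2 is monitored as luciferase luminescence. Substrate sits at Km (100uM); enzyme is 20nM. Values are scaled to 57 uM furafylline as maximal inhibition.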

[4] = NFAT Signaling Pathway (AID 444); conditions: Jurkat NFAT-bla M1, carbachol, beta-lactamase ratio, 5 h; at 7.69 µM (top of the series) unless noted;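 further: carbachol stimulus at about its EC50 of 1 µM final; on the % scale 0 is the no-effect control and ±100 the full control effect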
In short: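 Jurkat cells carrying an NFAT-driven β-lactamase reporter and co-transfected muscarinic M1 receptor were treated with compound plus carbachol (1 uM final, an EC50 level) for 5 h at 37 °C. CCF4 loading followed for 1 h at RT; 460/530 nm ratio gave %activity.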

[5] = Stat Signaling Pathway (AID 446); conditions: ME-180 SIE beta-lactamase reporter, IL-6 stimulated, 5 h; at 7.69 µM (top of the series) unless noted;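 further: ME-180 cervical cancer cells given 40 pM IL-6 alongside compound; SIE-controlled beta-lactamase reporter measured as 460/530 nm FRET emission ratio; on the % scale 0 is the no-effect control and ±100 the full control effect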
In short: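 Compound effects on IL-6-induced STAT reporter activity were measured in ME-180 cells. After overnight culture, cells were co-treated with 40 pM IL-6 for 5 hrs before beta-lactamase substrate loading at room temperature.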

[6] = target: Glucocorticoid receptor (Homo sapiens) (UniProt P04150); experiment: GR-EFC Redistribution (AID 451; calls by dose curve; further: potency means the concentration at half of the fitted maximal effect); conditions: CHO-K1 GR-EFC translocation, beta-gal luminescence, 2 h
In short: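 CHO-K1 cells stably expressing nuclear-localized β-gal enzyme acceptor and GR fused C-terminally to the enzyme donor fragment; ligand-driven nuclear translocation restores β-gal by complementation. Compounds titrated up to 46 uM final, 2 h at 37 °C; luminescence read.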

[7] = target: Mitogen-activated protein kinase 10 (Mus musculus) (UniProt Q61831); experiment: JNK3 AlphaScreen Assay (AID 530); conditions: JNK3 lysate, c-Jun phosphorylation; series mostly up to 57.1 µM;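 further: kinase came from lysate of stimulated human HepG2 cells; signal reports phosphorylation of biotinylated GST-cJun 1-79 at Ser73 with 10 µM ATP; on the % scale 0 is the no-effect control and ±100 the full control effect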
In short: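 Phosphorylation of biotinylated GST-cJun(1-79) at Ser73 is measured by AlphaScreen proximity luminescence. Enzyme is JNK3 in HepG2 lysates activated with interleukin-1beta and tumor necrosis factor alpha; ATP is 10 uM final.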

[8] = target: 3',5'-cyclic-AMP phosphodiesterase 4B (Homo sapiens) (UniProt Q07343); experiment: qHTS Assay for Inhibitors of PDE-IV (AID 607; active means well fitted activation curve with a large enough effect in the main read-out, with a control signal flat, not every such curve was filed as active; further: % of control where 0% means no effect); conditions: HEK293 ACTOne CNG channel cells, membrane potential fluorescence; series mostly up to 22.9 µM
In short: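 ACTOne HEK293 cells carry a modified cAMP-gated CNG channel and express endogenous PDE4; plated 1000 cells/well, compounds up to 22.9 uM final. Membrane-potential dye fluorescence (ex 535/em 590) was read; parental cells received 10 uM forskolin + 100 uM RO 20-1724.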

[9] = target: Cytochrome P450 2C9 (Homo sapiens) (UniProt P11712); experiment: qHTS Assay for Inhibitors and Substrates of Cytochrome P450 2C9 (AID 883; active means well fitted curve in the direction sought with a large enough effect; an effect the other way counts as inactive or inconclusive; further: nearly all actives have a fitted effect of over 60% in size; further: potency means the concentration at half of the fitted maximal effect); conditions: recombinant CYP2C9, luciferin-H luminescence, 60 min; series mostly up to 57.1 µM
In short: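 A luminogenic readout tracked human CYP2C9 (10nM) converting deoxyluciferin (100uM, at KM) in 25mM KPO4 during 60 min at 37C with regenerated NADPH. Values normalized to 57uM sulphaphenazole as complete inhibition.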

[10] = target: Cytochrome P450 3A4 (Homo sapiens) (UniProt P08684); experiment: qHTS Assay for Inhibitors and Substrates of Cytochrome P450 3A4 (AID 884; active means well fitted curve in the direction sought with a large enough effect; an effect the other way counts as inactive or inconclusive; further: nearly all actives have a fitted effect of over 50% in size; further: potency means the concentration at half of the fitted maximal effect); conditions: recombinant CYP3A4, Luciferin-PPXE luminescence; series mostly up to 57.1 µM
In short: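 Luminescent readout of luciferin produced by CYP3A4 (20 nM) dealkylation of Luciferin-PPXE, 25 uM (its KM). NADPH-driven reaction ran 60 min at RT after 10 min compound preincubation; data scaled to 57 uM ketoconazole as 100% inhibition.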

[11] = qHTS Assay for Identification of Small Molecule Agonists for Hypoxia Response Element Signaling Pathway (AID 914; active means well fitted activation curve with a large enough effect in the signal ratio, with a control signal flat, not every such curve was filed as active; the % refers to the signal ratio; further: % of control where 0% means no effect); conditions: ME-180 (cervical carcinoma) HRE-bla reporter, beta-lactamase ratio, CoCl2, 17 h; activation: stronger effect = higher value
In short: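 A beta-lactamase reporter under hypoxia response element control in ME-180 cells served as the system. Compound titrations plus EC50 CoCl2 ran 17 h at 37 degrees Celsius; AC50 values were fitted from %Activity.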

[12] = qHTS Assay for Lipid Storage Modulators (AID 1519; calls by dose curve); conditions: Drosophila S3 cells, BODIPY lipid droplet/cell ratio, laser cytometry, cells loaded with oleic acid; for activity change, negative = inhibition: at 57.5 µM (top of the series)
In short: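 Cells seeded at 5,000 per well were treated with compounds over a concentration series and loaded with oleic acid (400 uM, as added). Lipid droplet fluorescence (488 nm excitation, 500-530 nm channel) was read by laser-scanning cytometry and normalized to 20 uM Triacsin C.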

[13] = Primary qHTS for small molecule stabilizers of the endoplasmic reticulum resident proteome: Secreted ER Calcium Modulated Protein (SERCaMP) assay (AID 1508630; active means well fitted curve in the direction sought with a large enough effect; an effect the other way counts as inactive or inconclusive; further: on the % scale 0 is the no-effect control and ±100 the full control effect); conditions: SH-SY5Y GLuc-SERCaMP (Gaussia luciferase released on ER calcium loss) secretion, thapsigargin, luminescence; series mostly up to 38.4 µM
In short: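 The SH-SY5Y reporter protocol was run at 3 concentrations up to 38.3 uM (primary) or 11 concentrations (follow-up): 16 h compound, 100 nM thapsigargin for 4 h, then extracellular luciferase luminescence.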

[14] = target: Cytochrome P450 3A4 (Homo sapiens) (UniProt P08684); experiment: qHTS Assay for Activators of Cytochrome P450 3A4 (AID 885; active means well fitted curve in the direction sought with a large enough effect; an effect the other way counts as inactive or inconclusive; further: nearly all actives have a fitted effect of over 65% in size); conditions: recombinant CYP3A4, Luciferin-PPXE luminescence, 60 min; series mostly up to 57.1 µM
In short: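 CYP3A4 activity: Luciferin-PPXE O-dealkylation, 25uM substrate, 200mM KPO4, RT throughout. Read-out is luciferase luminescence; higher values reflect activation.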

[15] = target: Cytochrome P450 2D6 (Homo sapiens) (UniProt P10635); experiment: qHTS Assay for Inhibitors and Substrates of Cytochrome P450 2D6 (AID 891; active means well fitted curve in the direction sought with a large enough effect; an effect the other way counts as inactive or inconclusive;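 further: luciferin methyl ether substrate demethylated by CYP2D6 with NADPH regeneration; on the % scale 0 is the no-effect control and ±100 the full control effect; nearly all actives have a fitted effect of over 60% in size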); conditions: recombinant CYP2D6, luciferin-ME EGE luminescence; series mostly up to 57.1 µM
In short: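 Luminescent read-out of luciferin formed by 5 nM human CYP2D6 demethylating 30 uM Luciferin-ME EGE (Km level) over 60 min at room temperature after NADPH regeneration addition. Data normalized to full inhibition by 1.43 uM quinidine.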

[16] = target: Cytochrome P450 2C19 (Homo sapiens) (UniProt P33261); experiment: qHTS Assay for Inhibitors and Substrates of Cytochrome P450 2C19 (AID 899; active means well fitted curve in the direction sought with a large enough effect; an effect the other way counts as inactive or inconclusive; further: on the % scale 0 is the no-effect control and ±100 the full control effect; nearly all actives have a fitted effect of over 60% in size); conditions: recombinant CYP2C19, luciferin-H EGE luminescence; series mostly up to 57.1 µM
In short: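 NADPH-dependent conversion of Luciferin-H EGE (10uM, at KM) by 5nM enzyme in 50mM KPO4, 60 min at 37C following 10 min compound preincubation. Stopped with luciferin detection buffer; luminescence read after 20 min.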

[17] = measured here: cell count channel max response
[18] = measured here: lipid channel max response

3',5'-cyclic-AMP phosphodiesterase 4B (Homo sapiens), sequence (Q07343 whole entry, looked up): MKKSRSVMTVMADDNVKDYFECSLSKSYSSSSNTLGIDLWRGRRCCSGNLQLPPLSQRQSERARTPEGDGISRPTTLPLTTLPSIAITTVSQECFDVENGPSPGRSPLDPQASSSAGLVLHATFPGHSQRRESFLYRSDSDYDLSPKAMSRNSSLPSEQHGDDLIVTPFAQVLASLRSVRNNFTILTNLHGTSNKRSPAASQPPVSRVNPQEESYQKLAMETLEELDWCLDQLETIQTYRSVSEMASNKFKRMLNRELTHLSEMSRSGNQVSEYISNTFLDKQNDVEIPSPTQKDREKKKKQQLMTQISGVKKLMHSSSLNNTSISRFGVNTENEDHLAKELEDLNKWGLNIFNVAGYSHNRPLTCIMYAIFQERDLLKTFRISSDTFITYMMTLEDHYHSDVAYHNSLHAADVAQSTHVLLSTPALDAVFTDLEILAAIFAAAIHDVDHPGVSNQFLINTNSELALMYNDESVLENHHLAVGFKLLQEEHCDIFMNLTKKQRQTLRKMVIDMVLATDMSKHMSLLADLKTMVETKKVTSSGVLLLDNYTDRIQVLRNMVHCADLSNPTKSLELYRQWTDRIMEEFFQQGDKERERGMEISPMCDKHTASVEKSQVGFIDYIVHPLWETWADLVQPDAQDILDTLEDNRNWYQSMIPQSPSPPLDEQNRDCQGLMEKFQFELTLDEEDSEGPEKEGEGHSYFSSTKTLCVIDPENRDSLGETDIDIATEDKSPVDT
Cytochrome P450 1A2 (Homo sapiens), sequence (P05177 whole entry, looked up): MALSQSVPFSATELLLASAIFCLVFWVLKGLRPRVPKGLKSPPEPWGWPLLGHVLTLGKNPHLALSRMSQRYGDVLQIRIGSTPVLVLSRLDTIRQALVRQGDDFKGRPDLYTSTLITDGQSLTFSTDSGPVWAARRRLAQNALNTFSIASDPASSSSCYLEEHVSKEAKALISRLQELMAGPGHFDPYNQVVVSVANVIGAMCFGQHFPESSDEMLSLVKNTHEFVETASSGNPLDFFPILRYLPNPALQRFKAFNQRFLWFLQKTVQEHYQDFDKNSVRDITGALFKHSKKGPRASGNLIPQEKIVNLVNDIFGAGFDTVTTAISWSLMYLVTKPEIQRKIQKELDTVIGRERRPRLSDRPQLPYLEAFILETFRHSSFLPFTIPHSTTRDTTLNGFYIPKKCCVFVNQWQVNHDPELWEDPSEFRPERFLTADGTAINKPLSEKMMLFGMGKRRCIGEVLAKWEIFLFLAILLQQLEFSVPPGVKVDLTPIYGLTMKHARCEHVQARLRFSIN
Glucocorticoid receptor (Homo sapiens), sequence (P04150 whole entry, looked up, the tested form may be a part): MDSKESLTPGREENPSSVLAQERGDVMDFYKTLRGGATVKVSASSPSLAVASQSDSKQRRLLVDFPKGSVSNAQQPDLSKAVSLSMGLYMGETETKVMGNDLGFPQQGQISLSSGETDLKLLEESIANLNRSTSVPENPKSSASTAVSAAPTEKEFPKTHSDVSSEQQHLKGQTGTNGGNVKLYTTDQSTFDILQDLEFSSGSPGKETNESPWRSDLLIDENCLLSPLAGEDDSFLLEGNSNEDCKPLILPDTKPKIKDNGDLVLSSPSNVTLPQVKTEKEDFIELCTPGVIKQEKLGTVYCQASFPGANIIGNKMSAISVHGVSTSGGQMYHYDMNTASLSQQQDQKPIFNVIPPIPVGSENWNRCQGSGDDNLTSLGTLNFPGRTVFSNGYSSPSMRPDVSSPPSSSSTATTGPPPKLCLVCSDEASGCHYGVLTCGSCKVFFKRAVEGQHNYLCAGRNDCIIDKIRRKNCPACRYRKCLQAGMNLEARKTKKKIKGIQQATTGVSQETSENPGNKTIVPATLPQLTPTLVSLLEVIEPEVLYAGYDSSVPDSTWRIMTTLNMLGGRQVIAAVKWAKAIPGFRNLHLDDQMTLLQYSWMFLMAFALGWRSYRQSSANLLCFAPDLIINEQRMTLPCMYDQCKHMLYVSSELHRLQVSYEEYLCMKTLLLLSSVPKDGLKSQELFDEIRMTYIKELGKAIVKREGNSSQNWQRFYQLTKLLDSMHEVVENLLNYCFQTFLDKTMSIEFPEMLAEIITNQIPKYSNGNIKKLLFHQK
Cytochrome P450 3A4 (Homo sapiens), sequence (P08684 whole entry, looked up): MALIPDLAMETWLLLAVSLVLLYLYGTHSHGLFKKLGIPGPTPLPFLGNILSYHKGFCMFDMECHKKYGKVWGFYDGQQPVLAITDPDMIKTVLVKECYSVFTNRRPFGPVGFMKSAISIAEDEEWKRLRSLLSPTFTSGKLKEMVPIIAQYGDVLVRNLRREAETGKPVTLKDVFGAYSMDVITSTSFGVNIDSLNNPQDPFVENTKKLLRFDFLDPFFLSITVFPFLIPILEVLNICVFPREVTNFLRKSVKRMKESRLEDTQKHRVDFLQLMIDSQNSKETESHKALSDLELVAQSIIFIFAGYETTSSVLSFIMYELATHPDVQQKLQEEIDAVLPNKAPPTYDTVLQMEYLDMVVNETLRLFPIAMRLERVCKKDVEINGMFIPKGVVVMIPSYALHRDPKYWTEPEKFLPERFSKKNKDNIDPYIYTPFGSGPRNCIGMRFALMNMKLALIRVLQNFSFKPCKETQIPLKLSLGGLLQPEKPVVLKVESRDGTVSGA
Lysosomal acid glucosylceramidase (Homo sapiens), sequence (P04062 whole entry, looked up): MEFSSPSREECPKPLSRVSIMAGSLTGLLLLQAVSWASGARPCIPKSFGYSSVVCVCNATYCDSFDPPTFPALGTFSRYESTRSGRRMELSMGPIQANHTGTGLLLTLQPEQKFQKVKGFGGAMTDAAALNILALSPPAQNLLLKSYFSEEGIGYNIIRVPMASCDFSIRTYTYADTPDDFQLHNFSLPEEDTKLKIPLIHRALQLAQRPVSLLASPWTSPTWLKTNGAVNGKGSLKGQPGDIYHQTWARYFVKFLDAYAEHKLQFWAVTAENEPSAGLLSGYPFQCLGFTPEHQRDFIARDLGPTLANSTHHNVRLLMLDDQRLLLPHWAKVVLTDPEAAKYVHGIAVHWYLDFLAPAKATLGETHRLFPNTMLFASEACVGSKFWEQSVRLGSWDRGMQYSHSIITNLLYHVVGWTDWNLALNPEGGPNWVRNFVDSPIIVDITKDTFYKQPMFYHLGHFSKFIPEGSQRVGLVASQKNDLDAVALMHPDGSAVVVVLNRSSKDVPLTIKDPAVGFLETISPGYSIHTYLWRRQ
Cytochrome P450 2C9 (Homo sapiens), sequence (P11712 whole entry, looked up): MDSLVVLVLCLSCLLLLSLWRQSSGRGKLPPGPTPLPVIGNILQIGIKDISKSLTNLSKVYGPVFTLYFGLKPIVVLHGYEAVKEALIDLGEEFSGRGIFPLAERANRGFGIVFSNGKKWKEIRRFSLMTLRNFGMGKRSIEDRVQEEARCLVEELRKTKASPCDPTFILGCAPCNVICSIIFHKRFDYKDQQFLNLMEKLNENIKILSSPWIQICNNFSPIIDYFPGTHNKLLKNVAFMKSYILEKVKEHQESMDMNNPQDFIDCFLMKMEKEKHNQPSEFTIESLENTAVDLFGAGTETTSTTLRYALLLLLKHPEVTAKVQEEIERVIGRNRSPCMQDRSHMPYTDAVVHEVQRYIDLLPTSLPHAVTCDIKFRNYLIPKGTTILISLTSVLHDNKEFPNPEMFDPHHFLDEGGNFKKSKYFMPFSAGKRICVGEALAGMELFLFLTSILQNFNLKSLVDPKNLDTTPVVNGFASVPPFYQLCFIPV
Cytochrome P450 2D6 (Homo sapiens), sequence (P10635 whole entry, looked up): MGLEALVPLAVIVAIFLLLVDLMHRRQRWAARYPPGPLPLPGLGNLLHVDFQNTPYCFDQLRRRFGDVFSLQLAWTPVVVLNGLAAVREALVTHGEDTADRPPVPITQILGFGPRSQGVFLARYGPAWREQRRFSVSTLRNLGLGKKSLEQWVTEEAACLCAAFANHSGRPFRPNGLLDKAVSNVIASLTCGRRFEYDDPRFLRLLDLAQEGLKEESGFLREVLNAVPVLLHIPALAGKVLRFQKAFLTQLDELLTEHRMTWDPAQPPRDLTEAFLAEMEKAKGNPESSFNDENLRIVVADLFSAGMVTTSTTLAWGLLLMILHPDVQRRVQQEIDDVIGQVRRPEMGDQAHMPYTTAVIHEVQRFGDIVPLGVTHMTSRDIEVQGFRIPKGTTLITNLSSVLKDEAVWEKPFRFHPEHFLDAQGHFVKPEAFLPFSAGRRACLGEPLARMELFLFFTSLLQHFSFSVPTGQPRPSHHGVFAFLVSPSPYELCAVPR
Cytochrome P450 2C19 (Homo sapiens), sequence (P33261 whole entry, looked up): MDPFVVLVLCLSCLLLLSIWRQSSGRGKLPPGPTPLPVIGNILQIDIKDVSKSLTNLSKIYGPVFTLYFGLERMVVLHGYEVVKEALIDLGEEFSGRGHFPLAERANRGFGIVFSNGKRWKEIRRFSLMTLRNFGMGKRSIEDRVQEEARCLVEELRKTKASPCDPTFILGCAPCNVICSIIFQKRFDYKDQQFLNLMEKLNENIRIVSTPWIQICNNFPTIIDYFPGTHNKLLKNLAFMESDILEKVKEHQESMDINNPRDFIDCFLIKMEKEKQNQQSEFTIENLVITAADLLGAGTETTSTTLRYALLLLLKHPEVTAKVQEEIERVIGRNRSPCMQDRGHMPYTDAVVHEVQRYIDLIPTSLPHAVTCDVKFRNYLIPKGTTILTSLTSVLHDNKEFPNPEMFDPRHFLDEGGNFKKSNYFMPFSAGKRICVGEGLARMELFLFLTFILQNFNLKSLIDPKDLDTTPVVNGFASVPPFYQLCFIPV

Structure (SMILES)	Potency [1]	activity change, negative = inhibition [2]	Potency [3]	activity change, negative = inhibition [4]	activity, negative = inhibition [5]	Potency [6]	outcome [7]	Potency [8]	Potency [9]	Potency [10]	activation [11]	activity change, negative = inhibition [12]	max response [12, 17]	max response [12, 18]	Potency [13]	Potency [14]	Potency [15]	Potency [16]
CC(C)NC(=O)N1CCC2(CC1)CCN(C(=O)c1cc(C(F)(F)F)cc(C(F)(F)F)c1)CC2	> 11.4 µM (inactive)	-12% (inactive)	inactive	25.7% (inactive)	-9.32% (inactive)	> 46 µM (inactive)	inactive	inactive	inactive	inactive	9.62% (inactive)	-0.11% (inactive)	-8.79%	-7.75%	inactive	–	–	–
O=C(c1ccco1)N1CCC2(CC1)CCN(c1ccccc1)CC2	> 11.4 µM (inactive)	2.89% (inactive)	inactive	-1.84% (inactive)	-6.6% (inactive)	> 46 µM (inactive)	inactive	inactive	–	–	–	1.71% (inactive)	23.3%	29.9%	inactive	–	–	–
COC(=O)N1CCC[C@@]2(CCN(c3ccncc3)C2)C1	> 11.4 µM (inactive)	-7.07% (inactive)	inactive	-14.4% (inactive)	-2.36% (inactive)	> 46 µM (inactive)	inactive	inactive	inactive	3.98 µM (active)	–	4.92% (inactive)	18.5%	26.2%	inactive	inactive	inactive	–
O=C(Nc1cccc(F)c1)N1CC2(CCN(C(=O)c3csnn3)CC2)C1	> 11.4 µM (inactive)	-24.7% (inactive)	inactive	16.8% (inactive)	-8.23% (inactive)	> 46 µM (inactive)	inactive	inactive	–	–	–	5.27% (inactive)	2.11%	8.72%	inactive	–	–	–
CC(C)NC(=O)N1CC[C@@]2(CCCN(C(=O)Oc3ccccc3)C2)C1	> 11.4 µM (inactive)	6.59% (inactive)	inactive	-15.6% (inactive)	-4.24% (inactive)	> 46 µM (inactive)	inactive	inactive	inactive	inactive	–	1.37% (inactive)	8.74%	17.3%	inactive	–	inactive	inactive
CC(C)NC(=O)N1CCC2(CC1)CCN(C(=O)c1csnn1)CC2	> 11.4 µM (inactive)	-2.2% (inactive)	inactive	6.85% (inactive)	-6.49% (inactive)	> 46 µM (inactive)	inactive	inactive	–	–	–	1.46% (inactive)	-0.0052%	5.7%	inactive	–	–	–
Cc1noc(C)c1C(=O)N1CCC[C@@]2(CCN(C(=O)NC(C)C)C2)C1	> 11.4 µM (inactive)	-0.0457% (inactive)	inactive	7.59% (inactive)	-12.3% (inactive)	> 46 µM (inactive)	inactive	inactive	–	–	–	3.68% (inactive)	13.4%	18.4%	inactive	–	–	–
O=C(c1csnn1)N1CCC2(CC1)CN(c1ccncc1)C2	> 11.4 µM (inactive)	-12.4% (inactive)	inactive	-12.8% (inactive)	-7.18% (inactive)	> 46 µM (inactive)	inactive	inactive	2.51 µM (active)	–	–	0.619% (inactive)	4.32%	5.47%	inactive	–	–	–
COc1ccc(C(=O)N2CCC3(CC2)CN(C(=O)Nc2ccccc2)C3)cc1	> 11.4 µM (inactive)	-1.19% (inactive)	25.1 µM (active)	22.2% (inactive)	-10.2% (inactive)	> 46 µM (inactive)	inactive	inactive	–	–	–	5.49% (inactive)	8.4%	17.6%	inactive	–	–	–
CC(=O)N1CCC2(CCCN(c3ccccn3)C2)CC1	> 11.4 µM (inactive)	4.59% (inactive)	inactive	3.45% (inactive)	-5.49% (inactive)	> 46 µM (inactive)	inactive	inactive	–	–	–	5.15% (inactive)	19.4%	28%	inactive	–	–	–
COCC(=O)N1CCC[C@@]2(CCN(C(=O)Nc3cccc(C#N)c3)C2)C1	> 11.4 µM (inactive)	0.866% (inactive)	inactive	-2.97% (inactive)	2.49% (inactive)	> 46 µM (inactive)	inactive	inactive	inactive	inactive	–	4.94% (inactive)	13.7%	21.6%	inactive	–	inactive	inactive
COc1ccc(NC(=O)N2CC[C@@]3(CCCNC3)C2)cc1	> 11.4 µM (inactive)	-15.6% (inactive)	inactive	-5.59% (inactive)	-0.259% (inactive)	> 46 µM (inactive)	inactive	inactive	–	–	–	-2.79% (inactive)	-3.47%	-5.51%	inactive	–	–	–
COc1ccccc1CN1CC[C@@]2(CCCN(C(=O)c3c(C)noc3C)C2)C1	> 11.4 µM (inactive)	-0.263% (inactive)	inactive	-13.2% (inactive)	-3.34% (inactive)	> 46 µM (inactive)	inactive	inactive	inactive	1.58 µM (active)	–	6.24% (inactive)	6.8%	12.8%	inactive	inactive	–	–

From PubChem BioAssay (NCATS)
